The record followed here is ChEMBL document CHEMBL1201862, “PubChem BioAssay data set” (2004).

Among all 15,000 sequences or so, about 620 (4.1%) were called active. Cut-off read from the data, not from the text of the source: active = GI50 up to about 1.1 µM and inactive = higher. Not all results are given here. Measured potencies and affinities stand elsewhere.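 In this assay, cells in 96-well plates receive the compound at five concentrations for 48 hours. Endpoints are linearly interpolated between the surrounding concentrations. The concentration for 50% growth inhibition is given as GI50.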

The test has as its system M19-MEL. The test can be described thus: NCI tumour cell line growth inhibition, 48 h.
For “[Bis(aminomethyl)ethylmethylsilane]tetrachloroplatinum(IV), CHEMBL2146192”, the GI50 turned out to be 1.52 µM. The substance “mu-(1,7-nanodiamine-N,N')bis-(cis-aminedichloroplatimum (II)), CHEMBL2146215” gave a GI50 of 1.36 µM. For “[Bis(aminomethyl)pentamethylenesilane]dichloropaltinum(II), CHEMBL2146202” the value was 5.38 µM; for “[Bis(aminomethyl)tetramethylenesilane]dichloropaltinum(II), CHEMBL2146205”, 19.3 µM. For “[Bis(aminomethyl)tetramethylenesilane]tetrachloropaltinum(IV), CHEMBL2146189” the value was 2.83 µM; for “[Bis(aminomethyl)dimethylsilane]dichloroplatinum (II), CHEMBL2146201”, 15.2 µM. For “cis-Bis[[(trimethylsilyl)methyl]amino]tetrachloroplatinum(IV), CHEMBL2146191” the value was 3.37 µM. In the case of “[Bis(aminomethyl)diethylsilane]tetrachloroplatinum(IV), CHEMBL2146203”, the GI50 came out at 2.03 µM. For “[Bis(aminomethyl)pentamethylenesilane]tetrachloropaltinum(IV), CHEMBL2146204” the value was 2.24 µM; for “[Bis(aminomethyl)dimethylsilane]tetrachloroplatinum(IV), CHEMBL2146190”, 3.12 µM.
